# According to PubChem BioAssay (EPA / NIEHS):
# Values joined by “and” are separate entries in the source; they are usually repeats but may differ in a detail not shown here. Equal entries are not always repeated. Results filed as inconclusive are left out. Some structures have more than one record in an assay (separate samples or runs), and their calls can disagree. Active and inactive are the calls of the source. Rule for the calls: active = hit-call score of the fitted dose curve at least 0.9, where 1 is the maximum; inconclusive = response in the unintended direction; inactive = score below 0.9.
# Key:
# [1] = ACEA_AR_agonist_AUC_viability: ACEA Biosciences xCELLigence Real-Time Cell Analysis on Androgen Receptor Agonism for Viability (AID 2283775);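 for AC50: viability read 80 hours after compound addition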
# How it was run: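 22Rv1 cells; impedance growth kinetics; 8-pt 1:4 dilutions from 100 uM top final, ≤0.5% DMSO; n = 2; 80 h read; AUC viability, loss-of-signal vs DMSO.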
# [2] = ACEA_AR_antagonist_AUC_viability: ACEA Biosciences xCELLigence Real-Time Cell Analysis on Androgen Receptor Antagonism for Viability (AID 2283776);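 note: area under impedance growth curve at 80 h after dosing as viability; hits lower the growth signal relative to DMSO meaning cytotoxicity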
# How it was run: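 22Rv1 human prostate cancer cells were seeded on electrode plates, monitored overnight, then exposed to eight 1:4 dilutions from 100 uM final. Impedance-based growth kinetics at 80 h gave an AUC viability endpoint normalized to DMSO.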
# [3] = ACEA_ER_AUC_viability: ACEA Biosciences xCELLigence Real-Time Cell Analysis on Estrogen Receptor Agonism for Viability (AID 2283782);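 note: hit means loss of impedance signal meaning reduced cell growth or viability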
# How it was run: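 Continuous-exposure impedance cell analysis uses T-47D cells in charcoal-stripped serum, eight 1:4 dilutions topping at 100 uM final, biological duplicate. Area under the growth curve at 80 h is fitted against DMSO baseline.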
# [4] = system: frog Estrogen Receptor (ESR1), gene 398734; assay: ATG_frER1_XSP1: Attagene TRANS-FACTORIAL Multi-Species (XSP1) HepG2 Assay for frog Estrogen Receptor (ESR1) (AID 2283777)
# How it was run: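 After transient transfection and 24 h compound treatment, total RNA from HepG2 cells was reverse-transcribed, amplified, FAM-labeled and resolved by capillary electrophoresis. Signal increases were fitted against DMSO controls.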
# [5] = molecular target: chicken Estrogen Receptor (ESR1), ESR1 (gene 396099) (UniProt P06212); assay: ATG_chERa_XSP1: Attagene TRANS-FACTORIAL Multi-Species (XSP1) HepG2 Assay for chicken Estrogen Receptor (ESR1) (AID 2283779)
# Chain of chicken Estrogen Receptor (ESR1), ESR1 (gene 396099) (P06212 whole entry, looked up, the tested form may be a part): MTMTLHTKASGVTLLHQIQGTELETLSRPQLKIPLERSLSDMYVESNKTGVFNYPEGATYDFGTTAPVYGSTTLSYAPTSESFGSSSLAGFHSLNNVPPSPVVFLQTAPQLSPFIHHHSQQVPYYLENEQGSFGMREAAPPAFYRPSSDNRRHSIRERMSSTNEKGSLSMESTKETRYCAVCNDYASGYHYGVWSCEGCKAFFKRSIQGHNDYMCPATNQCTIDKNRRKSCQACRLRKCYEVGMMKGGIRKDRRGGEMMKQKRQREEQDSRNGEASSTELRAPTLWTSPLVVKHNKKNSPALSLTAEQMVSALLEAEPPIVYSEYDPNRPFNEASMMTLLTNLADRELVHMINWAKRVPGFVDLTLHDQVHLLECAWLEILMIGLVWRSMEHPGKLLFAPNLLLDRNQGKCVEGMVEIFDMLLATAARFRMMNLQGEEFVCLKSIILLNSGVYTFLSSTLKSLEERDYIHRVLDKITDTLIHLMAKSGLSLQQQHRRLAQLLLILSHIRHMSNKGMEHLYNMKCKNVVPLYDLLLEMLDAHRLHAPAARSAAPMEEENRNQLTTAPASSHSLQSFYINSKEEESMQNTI
# How it was run: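 Gain-of-signal reporter transcription, relative to DMSO, was scored in transiently transfected HepG2 cells after a 24 h dose. Fluorescence intensity of amplified, digested reporter cDNA fragments served as the endpoint.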
# [6] = system: turtle Estrogen Receptor (ESR1), gene 101933533; assay: ATG_trERa_XSP1: Attagene TRANS-FACTORIAL Multi-Species (XSP1) HepG2 Assay for turtle Estrogen Receptor (ESR1) (AID 2283781)
# How it was run: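 Cell-based chimeric NR-Gal4 transactivation; HepG2; 24 h dosing; mRNA reporter detected by RT-PCR and capillary electrophoresis fluorescence.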
# AR (gene 367) = AR (gene 367) (UniProt P10275); assay: ACEA_AR_agonist_80hr: ACEA Biosciences xCELLigence Real-Time Cell Analysis on Androgen Receptor Agonism for Proliferation (AID 2283783);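 note: hits increase impedance growth signal above DMSO baseline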
# Chain of AR (gene 367) (P10275 whole entry, looked up): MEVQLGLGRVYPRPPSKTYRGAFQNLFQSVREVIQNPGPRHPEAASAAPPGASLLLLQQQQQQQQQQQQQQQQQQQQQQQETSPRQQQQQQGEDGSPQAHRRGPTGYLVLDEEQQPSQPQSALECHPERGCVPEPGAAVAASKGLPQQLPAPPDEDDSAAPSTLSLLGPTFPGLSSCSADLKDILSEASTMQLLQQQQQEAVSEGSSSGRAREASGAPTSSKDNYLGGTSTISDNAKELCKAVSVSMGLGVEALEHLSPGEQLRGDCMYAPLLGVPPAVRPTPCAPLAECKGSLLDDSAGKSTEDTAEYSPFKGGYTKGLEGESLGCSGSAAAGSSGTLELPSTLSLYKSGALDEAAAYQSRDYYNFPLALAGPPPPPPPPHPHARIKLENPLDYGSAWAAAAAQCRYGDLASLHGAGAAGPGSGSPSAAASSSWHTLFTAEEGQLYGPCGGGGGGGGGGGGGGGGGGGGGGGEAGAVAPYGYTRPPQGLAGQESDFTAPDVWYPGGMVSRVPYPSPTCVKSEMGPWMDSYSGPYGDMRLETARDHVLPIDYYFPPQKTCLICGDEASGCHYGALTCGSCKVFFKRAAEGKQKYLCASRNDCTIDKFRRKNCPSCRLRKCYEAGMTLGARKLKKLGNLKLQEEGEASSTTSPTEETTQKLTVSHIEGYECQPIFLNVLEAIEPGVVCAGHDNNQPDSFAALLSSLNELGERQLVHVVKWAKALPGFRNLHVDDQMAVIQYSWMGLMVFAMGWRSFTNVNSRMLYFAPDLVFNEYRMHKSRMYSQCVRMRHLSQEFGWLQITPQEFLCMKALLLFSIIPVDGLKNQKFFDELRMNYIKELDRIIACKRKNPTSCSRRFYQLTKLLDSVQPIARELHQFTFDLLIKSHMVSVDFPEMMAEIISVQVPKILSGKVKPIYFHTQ
# How it was run: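 Real-time cell-growth kinetics were recorded by electrode impedance in 22Rv1 cells exposed to test chemicals up to 100 uM final; the 80 h timepoint served as the readout, fitted upward relative to DMSO controls, in biological duplicate.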
# [7] = STM_H9_NormalizedViability: Cytotoxicity Assessment at 120 hours in the Stemina devTOX quickPredict H9 human embryonic stem cell (hESC)-based Assay (AID 2283784)
# How it was run: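 Viability of the cell layer was taken from live-cell protease cleavage of a fluorogenic substrate after compound exposure of undifferentiated H9 stem cells, with replenishment each 24h. Fluorescence was normalized to vehicle (0.1% DMSO).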
# [8] = system: zebrafish Estrogen Receptor (ESR2A), gene 317734; assay: ATG_zfER2a_XSP1: Attagene TRANS-FACTORIAL Multi-Species (XSP1) HepG2 Assay for zebrafish Estrogen Receptor (ESR2A) (AID 2283778)
# How it was run: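 Gain-of-signal reporter transcription readout from GAL4-UAS units in transiently transfected HepG2 cells, 24 h exposure, 3 nM 6-alpha-fluorotestosterone co-present. Detection by RT-PCR with capillary electrophoresis fluorescence.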
# [9] = molecular target: Estrogen receptor (Homo sapiens) (UniProt P03372); assay: ATG_hERa_XSP1: Attagene TRANS-FACTORIAL Multi-Species (XSP1) HepG2 Assay for human Estrogen Receptor (ESR1) (AID 2283780)
# Chain of Estrogen receptor (Homo sapiens) (P03372 whole entry, looked up, the tested form may be a part): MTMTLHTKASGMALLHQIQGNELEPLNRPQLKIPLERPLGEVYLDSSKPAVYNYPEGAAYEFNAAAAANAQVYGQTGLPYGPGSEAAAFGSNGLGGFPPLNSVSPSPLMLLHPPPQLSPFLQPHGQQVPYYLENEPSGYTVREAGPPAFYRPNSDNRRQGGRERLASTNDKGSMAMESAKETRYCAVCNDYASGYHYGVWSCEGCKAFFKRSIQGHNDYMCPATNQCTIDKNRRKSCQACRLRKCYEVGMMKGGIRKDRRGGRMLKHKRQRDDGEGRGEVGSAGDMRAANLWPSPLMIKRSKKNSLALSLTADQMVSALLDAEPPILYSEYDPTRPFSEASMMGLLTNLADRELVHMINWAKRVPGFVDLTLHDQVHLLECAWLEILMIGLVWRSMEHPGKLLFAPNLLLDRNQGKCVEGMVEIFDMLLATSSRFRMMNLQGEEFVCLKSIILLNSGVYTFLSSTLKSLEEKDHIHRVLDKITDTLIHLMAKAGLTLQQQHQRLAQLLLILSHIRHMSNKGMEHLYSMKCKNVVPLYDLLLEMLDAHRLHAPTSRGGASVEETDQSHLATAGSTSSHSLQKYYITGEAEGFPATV
# How it was run: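 Reporter transcripts from multiplexed GAL4-UAS units driven by NR-Gal4 chimeras in transiently transfected HepG2 were measured by RT-PCR with capillary electrophoresis 24 h post-dose, with 3 nM 6-alpha-fluorotestosterone present; gain-of-signal relative to DMSO.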
smiles,measurement,setting,value
CCCCOCCOC(C)=O,outcome,[1],inactive
CC(C#N)CCC#N (stereo not drawn),outcome,[1],inactive
Clc1ccc(C2(Cn3cncn3)CC(Br)CO2)c(Cl)c1 (stereo not drawn),outcome,[1],inactive
same,outcome,[2],inactive
CCC[CH2][Sn]([CH2]CCC)([CH2]CCC)[O]C(=O)c1ccccc1,AC50,[1],4.45 µM (active)
same,AC50,[2],1.06 µM (active)
same,AC50,[3],1.28 µM (active)
O=C(OC1CCCCC1)c1ccccc1C(=O)OC1CCCCC1,outcome,[1],inactive
CCC1(c2ccc(N)cc2)CCC(=O)NC1=O (stereo not drawn),outcome,[1],inactive
same,outcome,[2],inactive
same,outcome,[3],inactive
C=CCc1ccc(OC)cc1,outcome,[1],inactive
same,outcome,[2],inactive
same,outcome,[3],inactive
Cn1sc(Cl)cc1=O,AC50,[1],77.2 µM (active)
same,AC50,[2],80.7 µM (active)
same,AC50,[3],86.9 µM (active)
N#CN=C(N)N,outcome,[1],inactive
same,outcome,[2],inactive
OCc1ccco1,outcome,[1],inactive
Oc1ccc(-c2ccccc2)cc1,outcome,[1],inactive
Fc1ccc(C2(Cn3cncn3)OC2c2ccccc2Cl)cc1 (stereo not drawn),outcome,[1],inactive
CC(C)C1CCC(Cc2ccc(Cl)cc2)C1(O)Cn1cncn1 (stereo not drawn),outcome,[1],inactive
same,AC50,[2],4.94 µM (active)
same,AC50,[3],19.9 µM (active)
O=C(Cc1ccccc1)c1ccccc1,outcome,[1],inactive
O=C(NCO)NCO,outcome,[1],inactive
same,outcome,[2],inactive
O=C1C2(Cl)C3(Cl)C4(Cl)C(Cl)(Cl)C5(Cl)C3(Cl)C1(Cl)C5(Cl)C24Cl (stereo not drawn),AC50,[1],7.07 µM (active)
same,AC50,[2],7.14 µM (active)
same,AC50,[4],0.271 µM (active)
same,AC50,[5],0.0284 µM (active)
same,AC50,[6],0.383 µM (active)
same,AC50,[3],10.4 µM (active) and 7.76 µM (active) and 8.91 µM (active)
same,outcome,AR (gene 367),inactive
same,outcome,[7],inactive
COc1cc(-c2ccc(N)c(OC)c2)ccc1N,AC50,[1],27.1 µM (active)
CC(C)(C)CC(C)(C)c1ccc(O)cc1,AC50,[1],10.4 µM (active)
same,AC50,[2],8.78 µM (active)
same,AC50,[4],1.86 µM (active)
same,outcome,[8],inactive
same,AC50,[5],2.21 µM (active)
same,AC50,[6],2.15 µM (active)
same,AC50,[3],21.2 µM (active) and 21.4 µM (active) and 21.5 µM (active)
same,outcome,AR (gene 367),inactive
Cl/C=C/Cl,outcome,[1],inactive
COc1cc(OC)nc(NC(=O)NS(=O)(=O)c2ncccc2C(=O)N(C)C)n1,AC50,[1],1.74 µM (active)
C[C@H]1CCCC(=O)CCC/C=C/c2cc(O)cc(O)c2C(=O)O1,AC50,[1],30.3 µM (active)
same,outcome,[1],inactive
same,outcome,AR (gene 367),inactive
CC(C)c1cccc(C(C)C)c1O,outcome,[1],inactive
same,outcome,[2],inactive
CCOP(=S)(OCC)SCSP(=S)(OCC)OCC,outcome,[1],inactive
O=C(O)C(F)(F)C(F)(F)C(F)(F)C(F)(F)C(F)(F)C(F)(F)F,outcome,[1],inactive
Cc1ccc(N)cc1Cl,outcome,[1],inactive
CCC(=O)C(CC(C)N(C)C)(c1ccccc1)c1ccccc1 (stereo not drawn),AC50,[1],22.3 µM (active)
same,AC50,[2],32.9 µM (active)
same,AC50,[3],36.2 µM (active)
CC1(C)Cc2cccc(O)c2O1,outcome,[1],inactive
CCC[CH2][Sn]([Cl])([Cl])[Cl],outcome,[1],inactive
CCC(C)(C)c1ccc(O)c(C(C)(C)CC)c1,outcome,[1],inactive
same,AC50,[2],47.9 µM (active)
same,AC50,[3],14.9 µM (active)
Oc1cccc2cccnc12,AC50,[1],22.3 µM (active) and 6.75 µM (active)
same,AC50,[2],18.6 µM (active) and 9.5 µM (active)
same,outcome,[3],inactive
O=C1CCCN1,outcome,[1],inactive
CCOC(=O)Nc1cccc(OC(=O)Nc2ccccc2)c1,outcome,[1],inactive
same,outcome,[2],inactive
same,outcome,[3],inactive
CC(=O)C=C(C)C,outcome,[1],inactive
same,outcome,[2],inactive
O=S(=O)(c1ccc(Cl)cc1)c1ccc(Cl)cc1,outcome,[1],inactive
same,outcome,[2],inactive
NNC(=S)NN,outcome,[1],inactive
Cc1ccccc1C(=O)Nc1cccc(OC(C)C)c1,outcome,[1],inactive
CC(C)OC(=O)Nc1ccccc1,outcome,[1],inactive
same,outcome,[3],inactive
CCOP(=S)(OCC)Oc1nc(Cl)c(Cl)cc1Cl,AC50,[1],83.9 µM (active)
same,AC50,[3],87.6 µM (active)
BrCCBr,outcome,[1],inactive
same,outcome,[3],inactive
Cl/C=C\C[N+]12CN3CN(CN(C3)C1)C2,outcome,[1],inactive
same,AC50,[3],50 µM (active)
CC(C)(OO)c1ccccc1,outcome,[1],inactive
same,AC50,[3],14.7 µM (active)
CC12CC1(C)C(=O)N(c1cc(Cl)cc(Cl)c1)C2=O (stereo not drawn),outcome,[1],inactive
same,outcome,[4],inactive
same,outcome,[8],inactive
same,AC50,[5],100 µM (active)
same,AC50,[6],30.9 µM (active)
same,outcome,[3],inactive
same,outcome,[7],inactive
O=C1C(Cl)=C(Cl)C(=O)c2ccccc21,outcome,[1],inactive
same,AC50,[3],16.7 µM (active)
O=c1[nH]c(=O)[nH]c(=O)[nH]1,outcome,[1],inactive
same,outcome,[3],inactive
same,outcome,AR (gene 367),inactive
CC(C)(C)c1cc(O)ccc1O,AC50,[1],90.9 µM (active)
same,outcome,[4],inactive
same,outcome,[8],inactive
same,AC50,[5],8.92 µM (active)
same,AC50,[9],8.75 µM (active)
same,AC50,[6],8.26 µM (active)
same,AC50,[3],9.53 µM (active)
C=C(C)C(=O)[O][Sn]([CH2]CCC)([CH2]CCC)[CH2]CCC,AC50,[1],1.43 µM (active)
same,AC50,[3],1.43 µM (active)
same,AC50,[7],0.713 µM (active)
